# CYP2C19 activ – increases human CYP2C19 enzyme activity. recombinant CYP2C19, luciferin-H EGE luminescence; stronger effect = higher value; 0 = fully inhibited enzyme, 1 = untreated enzyme. activation factor at 5 µM. 96,000 tested, under 10 active. AID 1025;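 active = activation factor of at least 2 at 5 µM in the primary screen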;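 also: 0 = wells with 2.5 mM tranylcypromine and 1 = vehicle-only wells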
# sEH activator – increases human soluble epoxide hydrolase activity | P34913 | purified human sEH enzymatic activity, activator screen | activation, % at 2 µM | hit rate 0.04% among 91,000; in the data active = activation above about 37%
# Target sequence (P34913 whole entry, looked up): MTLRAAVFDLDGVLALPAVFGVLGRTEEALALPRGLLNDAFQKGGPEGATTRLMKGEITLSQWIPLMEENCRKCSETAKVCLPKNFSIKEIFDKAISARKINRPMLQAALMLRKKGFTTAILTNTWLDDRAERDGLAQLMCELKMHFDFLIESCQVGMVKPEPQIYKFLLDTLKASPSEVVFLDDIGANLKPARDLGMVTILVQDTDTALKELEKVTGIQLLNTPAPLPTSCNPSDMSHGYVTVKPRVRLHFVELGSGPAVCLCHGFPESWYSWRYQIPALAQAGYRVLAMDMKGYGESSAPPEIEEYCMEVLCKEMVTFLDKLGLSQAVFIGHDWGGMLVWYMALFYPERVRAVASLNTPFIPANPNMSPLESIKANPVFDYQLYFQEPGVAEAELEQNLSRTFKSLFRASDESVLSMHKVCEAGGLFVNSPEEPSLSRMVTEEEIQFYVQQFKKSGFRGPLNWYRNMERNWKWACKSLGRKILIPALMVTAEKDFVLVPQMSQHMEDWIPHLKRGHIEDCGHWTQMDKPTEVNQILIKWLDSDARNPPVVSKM
# CYP2C19 inhib – blocks human cytochrome P450 2C19. P33261. CYP2C19 Supersomes, luciferin-H EGE luminescence, 30 min. inhibition, % at 5 µM. hit rate 21% among 96,000. AID 778;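 active = CYP2C19 inhibition above a set limit at 5 µM in the primary screen, cut at about 50% in these data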;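 also: plate controls were negative control wells for no effect and 2.5 mM tranylcypromine positive control for full effect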
# sEH inh – inhibitors of human soluble epoxide hydrolase; hit rate 0.34% among 91,000; AID 707; inhibition, % at 2 µM; P34913; recombinant human sEH enzymatic activity assay; in the data active = inhibition above about 80%
# CYP2C9 inh – human CYP2C9 inhibition. P11712. CYP2C9 Supersomes, luciferin-H conversion, luminescence. inhibition, % at 5 µM. hit rate 20% among 96,000;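 active = blocking of liver enzyme CYP2C9 beyond about 50% at 5 µM, limit read from the data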
# CYP2C9 activ – increases human cytochrome P450 2C9 activity; P11712; activation factor at 5 µM; hit rate 1.4% among 96,000; recombinant CYP2C9, luciferin-H conversion, luminescence; stronger effect = higher value; factor 1 = untreated enzyme, 0 = blocked;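 active = activation factor of 2 or more for CYP2C9 at a 5 µM dose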;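 also: 0 = sulfaphenazole-blocked wells and 1 = vehicle-only wells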
# * marks the source's active call; other numbers are inactive results; nt = no result shown. This is a sample that favours compounds with a hit; in the whole collection about 27% have one here.
SMILES,CYP2C19 activ,sEH activator,CYP2C19 inhib,sEH inh,CYP2C9 inh,CYP2C9 activ
Cc1ccc(-c2nnc(CSc3nnc(C)s3)o2)cc1,0.8,-10,17,10,4,1
COC(=O)c1cc(OC)c(OC)cc1NC(=O)CCCCCN1C(=O)CCC1=O,0.4,10,62*,-13,44,0.6
CC(NC(=O)CSc1ncnc2nc[nH]c12)c1ccccc1 (stereo unspecified),0.8,-5,23,6,94*,0.1
COc1ccc(CCNC(=O)c2cc3ccccn3n2)c(OC)c1OC,0.2,nt,75*,nt,17,0.8
CCOC(=O)c1c(C)oc2ccc(OCC(N)=O)cc12,0.7,-11,28,12,43,0.6
Cc1cccc(NCCC(=O)c2ccc(Br)cc2)c1,0.7,5,32,-4,23,0.8
CC1(c2ccco2)NC(=O)NC1=O (stereo unspecified),nt,5,nt,-1,nt,nt
O=C(COc1ccc(-c2nnco2)cc1)NC1CCCc2ccccc21 (stereo unspecified),0,nt,98*,nt,86*,0.1
CC(C)c1nc(NCCN2CCOCC2)c(C#N)c2c1COC(C)(C)C2,0.9,nt,15,nt,45,0.5
N#Cc1ccc(NC(=O)c2sc3cc(C(F)(F)F)cnc3c2-c2cccs2)cc1,1.1,11,-10,-11,62*,0.4
CCN(CC)C(=O)/C(=C\c1ccc2c(c1)OCO2)NC(=O)c1ccc(Br)cc1,0.8,13,20,-11,40,0.6
Nc1cc(-c2ccc(Cl)cc2)nn1S(=O)(=O)c1ccccc1,0.4,-4,64*,1,83*,0.2
COc1ccccc1CN(C(=O)Cc1cccs1)C(C(=O)NC1CCCC1)c1ccncc1 (stereo unspecified),0.2,2,77*,0,50,0.5
Cc1[nH]c2ccccc2c1C(=O)COC(=O)C1CCC(=O)N1 (stereo unspecified),1,-15,-3,17,-85,1.9
O=[N+]([O-])c1ccc(N2CCOCC2)cc1NCc1ccccc1,0.6,16,41,-14,33,0.7
NS(=O)(=O)c1ccc(CCNc2cc(=O)n(Cc3ccc(F)cc3)c(=O)[nH]2)cc1,1,nt,2,nt,9,0.9
COc1cccc(N2CC(C(=O)Nc3ccc(C(=O)OC(C)C)cc3)CC2=O)c1 (stereo unspecified),0.5,11,51*,-18,71*,0.3
CC1(C)CC2CC(C)(CN2C(=O)CCCN2C(=O)c3ccccc3C2=O)C1 (stereo unspecified),0.1,nt,86*,nt,8,0.9
Cc1ccc2nc3ccc(N4CCCCCCC4)nn3c(=O)c2c1,0.4,9,64*,-10,70*,0.3
Cc1nn(-c2nc3ccccc3s2)c(N)c1Sc1ccc(F)cc1,0.7,18,29,-18,85*,0.2
CCN(CC)C(=O)c1sc(NC(=O)c2cc(-c3ccc(C)s3)nc3ccccc23)c(C(=O)OC)c1C,1,6,-1,-8,51*,0.5
COC(=O)/C(=C\Nc1ccc(Cl)c2ccccc12)c1ncc(C(F)(F)F)cc1Cl,0.7,-4,33,2,76*,0.2
CS(=O)(=O)N1CCN(c2ccccc2NC(=O)c2ccc(-c3ccc(Cl)cc3Cl)o2)CC1,0.8,5,25,-6,50*,0.5
CCCCCCOC(=O)/C=C/c1c(C)[nH]c(=O)[nH]c1=O,0.8,-8,18,11,10,0.9
Cn1c(=O)c2c(SCC(=O)N3CCCc4ccccc43)nc(CC(C)(C)C)nc2n(C)c1=O,nt,7,nt,-10,nt,nt
O=S(=O)(NCCc1csc(-c2ccc(C(F)(F)F)cc2)n1)c1ccc2c(c1)OCCO2,0.6,1,38,-3,-21,1.2
Cc1onc(-c2c(F)cccc2Cl)c1C(=O)NCC1COc2ccccc2O1 (stereo unspecified),0.3,2,70*,-4,59*,0.4
COc1ccc(N2CCN(C(=O)c3cc4c(-c5ccc(Cl)cc5)nn(C)c4s3)CC2)cc1,0.8,6,23,-7,64*,0.4
CCOc1ccc(CNCc2cccnc2)cc1,nt,1,nt,-1,nt,nt
CCOC(=O)c1c(C)oc2c1c1c(c3ccccc32)OCN(Cc2cccnc2)C1,0.5,5,46,-6,54*,0.5

# Screening results from PubChem.
